# Assay results from PubChem BioAssay (NCATS).
# Records with an inconclusive call do not appear. Where a call stands in place of a potency, no number is given. Active and inactive are the calls of the source. The call rests on the fitted dose curve; in most records, active means well fitted inhibition curve with a large enough effect; inconclusive means small, poorly fitted or top-dose-only effect; inactive means flat fitted curve, though single readings scatter.
# Biological target: Calcium and integrin-binding protein 1 (Homo sapiens) (UniProt Q99828)
# Sequence (Q99828 whole entry, looked up): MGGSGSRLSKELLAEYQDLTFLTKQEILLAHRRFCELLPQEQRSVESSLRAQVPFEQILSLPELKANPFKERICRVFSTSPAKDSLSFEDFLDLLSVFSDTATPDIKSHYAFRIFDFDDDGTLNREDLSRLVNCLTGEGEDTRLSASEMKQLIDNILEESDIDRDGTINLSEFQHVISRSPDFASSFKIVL
# Test: Primary qHTS for Identification of Calcium Integrin Binding Protein 1 (CIB1) Competitor (AID 1508620); further: top concentration of the series differs between compounds
# Conditions: CIB1-GST / FITC-alphaIIb peptide fluorescence polarization; series mostly up to 114 µM
# Method in brief: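 Fluorescence polarization competition: GST-tagged CIB1 (1 uM final) preincubated with compound 15 min at room temperature, then FITC-labelled alphaIIb peptide (100 nM final) added. After 15 min at room temperature, polarization read at Ex 480/Em 540.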
row,Compound,Potency
1,O=C(Nc1nnc(-c2ccco2)o1)c1ccncc1,inactive
2,Nc1nc(NCc2ccc(-c3cccnc3)cc2)c2ccccc2n1,inactive
3,CN(CC(=O)Nc1ccc(N2CCOCC2)cc1)Cc1ccccc1O,inactive
4,Cc1ccsc1CN(C)c1ncnc2ccc(-c3ccoc3C)cc12,inactive
5,O=S1(=O)N=C(OCc2ccccc2)c2ccccc21,inactive
6,O=C1CCCC2=C1C(c1[nH]ncc1Cl)NC(=NCCc1ccc(O)cc1)N2 (stereo not given),inactive
7,c1ccc(CN(Cc2ccccc2)Cc2nnc(-c3cc4ccccc4[nH]3)s2)cc1,inactive
8,COc1cc(-c2nc(Nc3ccc(F)c(F)c3)c3ccccc3n2)c(F)cn1,inactive
9,CC(C)CN1CCN(C(=O)COC(=O)c2ccc(S(C)(=O)=O)c([N+](=O)[O-])c2)CC1,inactive
10,COc1ccc(C2c3c(ncn(CCc4ccccc4)c3=N)Oc3ccc4ccccc4c32)cc1OC (stereo not given),inactive
11,Cc1cn([C@H]2C[C@H](N[S+](=O)([O-])Cc3cccc(Cl)c3)[C@@H](CO)O2)c(=O)[nH]c1=O,inactive
12,O=C(NCc1nnc(C(=O)Nc2ccc(C(F)(F)F)cc2Cl)o1)c1ccccc1,inactive
13,CC(=O)c1c(C)[nH]c(C(=O)Nc2ccc(OCCCN(C)C)c(S(=O)(=O)Nc3ccc(Br)cc3)c2)c1C,inactive
14,O=[S+]([O-])(c1ccc2c(c1)OCCO2)N1CCN([S+](=O)([O-])c2ccc(F)cc2Cl)CC1,inactive
15,Brc1ccccc1-c1nc(NCc2ccc(-c3cccnc3)cc2)c2ccccc2n1,inactive
16,O=C1C2=C(CN1c1ccccc1)NC(Nc1nc3ccccc3o1)=NC2c1ccccc1Cl (stereo not given),inactive
17,CCOc1ccc(CCNC(=O)c2cc3sccc3[nH]2)cc1OCC,inactive
18,COc1ccc(CCNC(=O)Cn2nc(-c3ccc(C)cc3)ccc2=O)cc1OC,inactive
19,Cc1ccc(-c2ccc(=O)n(CC(=O)NCCCc3ccccn3)n2)cc1,inactive
20,CC(=O)Nc1sc2c(c1-c1ccc(N[S+](C)(=O)[O-])cc1)CCNC2,inactive

row,Compound,Potency
1,N#Cc1nc(-c2cccc3ccccc23)oc1NC1CNC1,inactive
2,O=S(=O)(c1c(F)cccc1F)C1CCN(S(=O)(=O)c2ccc3c(c2)OCCO3)CC1,inactive
3,NC(=O)c1ccccc1-c1noc(-c2ccccc2F)n1,inactive
4,FC(F)(F)c1ccccc1-c1nc(NCc2ccc(-c3cccc(Cl)c3)cc2)c2ccccc2n1,inactive
5,COc1ccccc1-c1ccc(=O)n(CC(=O)NCCc2ccccc2)n1,inactive
6,O=C1c2ccccc2C(=O)N1Cc1ccncc1,inactive
7,COc1ccc(C(=O)OCC#CCSc2nnc(-c3cccc4ccccc34)o2)cc1,inactive
8,Cc1cc2c(s1)c1cnn(Cc3cccc(F)c3F)c(=O)c1n2C,inactive
9,Oc1ccc(CNc2ccccc2Cl)c2cccnc12,inactive
10,C[n+]1cc(C(O)(c2ccccc2)c2ccccc2)n2ccccc21,inactive
11,COc1cc(OC)cc(-c2nnc3n2N=C(c2ccc(OC)c(OC)c2)CS3)c1,inactive
12,Nc1ccc2c(c1)S(=O)(=O)NC2=O,inactive
13,COc1cc2nc(Nc3ccccc3)nc(NC3CC3)c2cc1OC,inactive
14,Cc1ccnc(NC(=S)N2CCN(c3ccc(N)cc3)CC2)c1,inactive
15,Cc1cc(N[S+](=O)([O-])c2cc3c(cc2F)NC(=O)CC3)ccc1Br,inactive
16,O=C1Nc2c(Cl)cccc2/C1=C\c1cc(Cl)c(O)c(Cl)c1,inactive
17,O=C(O)c1ccc2c(c1)C(=O)N([C@H](Cc1ccc(C(F)(F)F)cc1)C(=O)O)C2=O,inactive
18,Cc1ccc(NS(=O)(=O)c2ccc(F)cc2)cc1C,inactive
19,COc1ccc(S(=O)(=O)N2CCN(S(=O)(=O)c3ccc4c(c3)OCCO4)CC2)cc1,inactive
20,C#Cc1nc(Nc2cccc(Cl)c2)nc(NC2CCCC2)n1,inactive
